Data on seven molecules can be found in PubChem BioAssay (Tox21).

Molecules are shown by their SMILES. Unmarked numbers belong to inactive results. Inconclusive results are not listed. Calls of active or inactive are those of the source. Unless noted, the call rests on the fitted dose curve; in most records, active means well fitted curve in the direction sought with a large enough effect in the repeat runs; inconclusive means weak or mixed curves; inactive means no such curve, though single readings can be large; an effect the other way counts as inactive or inconclusive.

Assay [1] addresses Luciferin 4-monooxygenase (Photinus pyralis) (UniProt P08659). Kind of assay: qHTS assay to identify small molecule inhibitors of firefly luciferase (AID 1224835). Further: nearly all actives have a fitted effect of over 25% in size. Further: potency means the concentration at half of the fitted maximal effect. An outline of the steps: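 Biochemical qHTS: compounds run as interplate titrations against purified firefly enzyme, with D-luciferin and ATP each at its KM concentration. Light output recorded by CCD imaging.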
(In qHTS, concentration-response curves come from the screen itself.)

Assay [2] in a line: qHTS assay to identify small molecule agonists of the constitutive androstane receptor (CAR) signaling pathway - cell viability counter screen (AID 1224836). Further: nearly all actives have a fitted effect of over 45% in size. The procedure, abridged:
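23 h treatment, 37 C, 5% CO2. Cell line: HepG2 stably expressing hCAR with a CYP2B6-2.2kb construct. Co-treatment: PK11195, 0.75 uM final. Read-out: CellTiter-Fluor fluorescence intensity.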

A short description of assay [3]: qHTS assay to identify small molecule antagonists of the constitutive androstane receptor (CAR) signaling pathway - cell viability counter screen (AID 1224837). Further: nearly all actives have a fitted effect of over 45% in size. The procedure, abridged: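 Counter screen run in HepG2-CYP2B6-hCAR cells: 4 hr settle, compound titration (15 concentrations) with 50 nM CITCO, 23 hr at 37 C/5% CO2, CellTiter-Fluor fluorescence.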
In assay [4] the target is Nuclear receptor subfamily 1 group I member 3 (Homo sapiens) (UniProt Q14994). Kind of assay: qHTS assay to identify small molecule antagonists of the constitutive androstane receptor (CAR) signaling pathway (AID 1224838).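 Further: HepG2 cells stably expressing hCAR with CYP2B6 luciferase reporter stimulated by CITCO; nearly all actives have a fitted effect of over 40% in size.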 The procedure, abridged: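 Cell line: HepG2 double-stable for hCAR and CYP2B6-2.2kb reporter. Agonist: CITCO, 50 nM final. Compounds: 15 concentrations, 24 h, 37 C. Detection: ONE-Glo luminescence.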

The target is the same in assay [5]. Put plainly: qHTS assay to identify small molecule agonists of the constitutive androstane receptor (CAR) signaling pathway (AID 1224839).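 Further: HepG2 cells stably carrying human CAR and a CYP2B6 luciferase reporter; nearly all actives have a fitted effect of over 15% in size.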 An outline of the steps:
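Compounds tested at 15 concentrations on HepG2 cells stably harbouring hCAR and CYP2B6-2.2kb reporter constructs, co-treated with PK11195 (0.75 uM final), 24 h at 37 C; luminescent reporter signal quantified.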

A short description of assay [6]: qHTS assay to identify small molecule antagonists of the estrogen related receptor signaling pathway with the pleiotropic PPARgamma coactivator (PGC) from Tox21 10K library - cell viability counter screen (AID 1224840; active means well fitted cell-killing curve with a large enough effect in the repeat runs, not every such curve was filed as active; further: nearly all actives have a fitted effect of over 40% in size). The procedure, abridged:
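Following seeding of 2,000 PGC/ERR cells/well and 6 hours' incubation, test compounds were delivered in DMSO. The plates then sat 17.5 hours at 37 C before a fluorogenic live-cell protease reagent (CellTiter-Fluor) was read after 30 min.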

Assay [7] can be described thus: qHTS assay to identify small molecule antagonists of the estrogen related receptor signaling pathway with the pleiotropic PPARgamma coactivator (PGC) from Tox21 10K library (AID 1224841; call rule not given here; further: actives are mostly falling curves and most rising ones were filed inactive; nearly all actives have a fitted effect of over 50% in size). The procedure, abridged:
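qHTS antagonist format: PGC/ERR cells, 2k/well, compound in DMSO by pin transfer after 6 h attachment, 18 h treatment at 37 C, One-Glo luminescence read at 30 min.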

Assay [8] is described as follows: qHTS assay to identify small molecule agonists of the estrogen related receptor signaling pathway with the pleiotropic PPARgamma coactivator (PGC) from Tox21 10K library (AID 1224842). Further: nearly all actives have a fitted effect of over 15% in size. An outline of the steps:
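PGC/ERR reporter cell line, 2,000 cells per well, incubated 6 h at 37 C before 23 nL compound in DMSO was added. After 18 h at 37 C, One-Glo luminescence read following 30 min at room temperature.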

For assay [9], the target named is Thyrotropin receptor (Homo sapiens) (UniProt P16473). Put plainly: qHTS assay to identify small molecule agonists of the thyroid stimulating hormone receptor (TSHR) signaling pathway (AID 1224843; calls by dose curve; further: nearly all actives have a fitted effect of over 45% in size). The procedure, abridged:
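Steps: seed 800 TSHR-HEK293 cells per well; add test compound and hold 30 min at ambient temperature; dispense cAMP-d2 then anti-cAMP cryptate; incubate 1 h at ambient; measure fluorescence intensity.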

A short description of assay [10]: qHTS assay to identify small molecule agonists of the hypoxia (HIF-1) signaling pathway - cell viability counter screen (AID 1224844; calls by dose curve; further: nearly all actives have a fitted effect of over 50% in size). An outline of the steps: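 Cells (HRE-bla ME-180, 2,000 per well) sat 5 hrs at 37C, got compound for 17 hrs, were read for CCF4-AM FRET, and were finally lysed with CellTiter-Glo for a 30 min room-temperature luminescence read.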

Assay [11] in a line: qHTS assay to identify small molecule agonists of H2AX (AID 1224845; active means well fitted activation curve with a large enough effect in the signal ratio in the repeat runs, not every such curve was filed as active; the % refers to the signal ratio). The procedure, abridged:
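Wild-type CHO-K1 cells, plated overnight, exposed 3hr at 37C to 15 concentrations (0.76% DMSO final). Lysed, then HTRF anti-pH2AX (S139) cryptate and anti-H2AX-d2 antibodies, 24 hr room temperature; 665/620 nm emission read.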

The nature of assay [12]: qHTS assay to identify small molecule agonists of the hypoxia (HIF-1) signaling pathway (AID 1224846; active means well fitted activation curve with a large enough effect in the signal ratio in the repeat runs, not every such curve was filed as active; the % refers to the signal ratio). The procedure, abridged: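 A low-serum medium (0.5% dialyzed FBS) holding 2,000 HRE-bla ME-180 cells per well is preincubated for 5 hrs, dosed with compounds by pintool, and kept a further 17 hrs at 37C, 5% CO2 before CCF4-AM FRET detection of beta-lactamase.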
Assay [13] is described as follows: qHTS assay to identify small molecule agonists of H2AX - cell viability counter screen (AID 1224847; calls by dose curve; further: top concentration of the series differs between compounds; nearly all actives have a fitted effect of over 30% in size). An outline of the steps: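 Compounds tested at 15 concentrations were incubated 3 hr at 37C with wild-type CHO-K1 cells; cellular ATP-based luminescence (CellTiter-Glo) indicated viability.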
The nature of assay [14]: qHTS assay to identify small molecule antagonists of the estrogen related receptor (ERR) signaling pathway from Tox21 library (AID 1224848). Further: nearly all actives have a fitted effect of over 50% in size. The procedure, abridged: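 Luminescent reporter read-out (ONE-Glo) from NTP's ERR cell line after 18 h treatment at 37 C with DMSO-dissolved Tox21 compounds; cells pre-plated 6 h beforehand at 2,000 per well.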
Assay [15] is described as follows: qHTS assay to identify small molecule agonists of the estrogen related receptor (ERR) signaling pathway from Tox21 library (AID 1224849; calls by dose curve; further: nearly all actives have a fitted effect of over 15% in size). Conditions: ERR reporter cell line, ONE-Glo luciferase, 18 h. The procedure, abridged: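 Screening used an NTP-provided ERR luciferase cell line. Compounds in DMSO were added 6 h after seeding and left 18 h at 37 C before a 30 min ONE-Glo step and luminescence reading.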

Assay [16] in a line: qHTS RealTime-Glo MT Cell Viability Assay in HEK293 cells - 32 hour (AID 1224868). Further: top concentration of the series differs between compounds; nearly all actives have a fitted effect of over 50% in size. An outline of the steps: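 Homogeneous bioluminescent viability format in HEK293 cells (600 cells/well). Following 5 h at 37 C/5% CO2, 23 nL compound was pintooled; the signal was measured repeatedly during 40 h incubation.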
A short description of assay [17]: A CellTox Green Cytotoxicity Assay to monitor cytotoxicity in HEK293 cells - 0 hour (AID 1224869). Further: nearly all actives have a fitted effect of over 50% in size. Further: potency means the concentration at half of the fitted maximal effect. The procedure, abridged: (§1)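 Fluorescence intensity, read at 0, 8, 16, 24, 32 and 40 h of compound treatment, reflected dye binding to DNA of dead HEK293 cells; compounds (23 nL, DMSO) were added 5 h after plating cells with reagent.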
A short description of assay [18]: qHTS RealTime-Glo MT Cell Viability Assay in HepG2 cells - 40 hour (AID 1224870). Further: nearly all actives have a fitted effect of over 50% in size. An outline of the steps: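 HepG2 cells (600/well) mixed with RealTime-Glo MT reagent, settled 5 h at 37 C/5% CO2 before compound addition. Nonlytic NanoLuc luminescence from viable-cell prosubstrate reduction read repeatedly during 40 h treatment at 37 C.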
Assay [19] can be described thus: qHTS RealTime-Glo MT Cell Viability Assay in HepG2 cells - 24 hour (AID 1224867). Further: nearly all actives have a fitted effect of over 50% in size. An outline of the steps: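 Cell number in HepG2 cultures estimated from NanoLuc luminescence generated by metabolic reduction of a prosubstrate by living cells. The homogeneous, nonlytic format allowed repeated reads at 0, 8, 16, 24, 32 and 40 h of compound exposure.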
A short description of assay [20]: A CellTox Green Cytotoxicity Assay to monitor cytotoxicity in HEK293 cells - 40 hour (AID 1224871). Further: nearly all actives have a fitted effect of over 45% in size. Further: potency means the concentration at half of the fitted maximal effect. An outline of the steps:
as §1
On the % scale 0 is the no-effect control and ±100 the full control effect.

Sequence of Thyrotropin receptor (Homo sapiens) (P16473 whole entry, looked up): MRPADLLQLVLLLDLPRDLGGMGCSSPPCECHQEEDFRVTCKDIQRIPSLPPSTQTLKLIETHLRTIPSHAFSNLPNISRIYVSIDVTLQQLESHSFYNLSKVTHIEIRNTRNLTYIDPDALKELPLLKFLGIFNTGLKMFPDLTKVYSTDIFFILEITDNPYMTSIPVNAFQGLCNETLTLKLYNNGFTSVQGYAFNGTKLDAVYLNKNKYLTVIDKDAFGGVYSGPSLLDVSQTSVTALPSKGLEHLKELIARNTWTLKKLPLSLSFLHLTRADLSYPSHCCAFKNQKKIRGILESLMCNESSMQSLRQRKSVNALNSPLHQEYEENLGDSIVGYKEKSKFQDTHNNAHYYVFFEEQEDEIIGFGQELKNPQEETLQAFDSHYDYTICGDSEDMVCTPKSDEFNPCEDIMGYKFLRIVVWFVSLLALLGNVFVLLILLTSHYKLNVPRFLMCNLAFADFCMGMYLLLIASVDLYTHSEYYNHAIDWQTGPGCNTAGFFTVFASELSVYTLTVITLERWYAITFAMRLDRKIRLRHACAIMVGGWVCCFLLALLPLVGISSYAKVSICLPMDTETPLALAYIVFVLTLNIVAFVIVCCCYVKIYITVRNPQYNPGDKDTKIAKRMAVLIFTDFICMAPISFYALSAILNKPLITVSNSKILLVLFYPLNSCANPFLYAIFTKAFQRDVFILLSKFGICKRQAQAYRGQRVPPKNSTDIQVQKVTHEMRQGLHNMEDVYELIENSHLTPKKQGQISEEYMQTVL
Sequence of Luciferin 4-monooxygenase (Photinus pyralis) (P08659 whole entry, looked up): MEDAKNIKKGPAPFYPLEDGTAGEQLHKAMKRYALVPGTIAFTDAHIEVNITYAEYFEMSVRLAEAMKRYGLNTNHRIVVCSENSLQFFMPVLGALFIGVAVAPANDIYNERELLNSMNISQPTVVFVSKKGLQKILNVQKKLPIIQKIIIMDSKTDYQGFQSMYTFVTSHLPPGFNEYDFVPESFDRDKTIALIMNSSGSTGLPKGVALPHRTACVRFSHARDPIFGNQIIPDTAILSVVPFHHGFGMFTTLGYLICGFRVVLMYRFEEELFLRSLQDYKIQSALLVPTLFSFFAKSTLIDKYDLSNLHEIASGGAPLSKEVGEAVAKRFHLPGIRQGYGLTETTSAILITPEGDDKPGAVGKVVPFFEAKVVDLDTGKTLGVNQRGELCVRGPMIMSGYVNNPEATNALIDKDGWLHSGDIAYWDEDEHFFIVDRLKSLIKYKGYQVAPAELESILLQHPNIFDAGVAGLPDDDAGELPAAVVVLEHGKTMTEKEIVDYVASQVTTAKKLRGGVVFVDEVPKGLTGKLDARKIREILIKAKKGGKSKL
Sequence of Nuclear receptor subfamily 1 group I member 3 (Homo sapiens) (Q14994 whole entry, looked up): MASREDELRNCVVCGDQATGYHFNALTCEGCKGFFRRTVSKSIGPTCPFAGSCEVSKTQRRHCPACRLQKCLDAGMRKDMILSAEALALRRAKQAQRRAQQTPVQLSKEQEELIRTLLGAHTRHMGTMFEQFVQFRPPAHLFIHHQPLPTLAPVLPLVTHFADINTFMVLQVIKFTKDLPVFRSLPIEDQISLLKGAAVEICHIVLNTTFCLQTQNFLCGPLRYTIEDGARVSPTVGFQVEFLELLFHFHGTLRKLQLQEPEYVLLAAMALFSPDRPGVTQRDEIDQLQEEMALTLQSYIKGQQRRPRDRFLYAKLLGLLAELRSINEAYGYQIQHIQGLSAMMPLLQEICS

As to `C1CCC(SSC2CCCCC2)CC1`, the Potency entry in assay [1], in assay [2], in assay [3], in assay [4], in [5] and in assay [6] was “inactive” each time. The Potency result in assay [7], in [8], in assay [9], in assay [10], in [11] and in assay [12] was “inactive” in each case. Moreover, the Potency entry in assay [13], in [14], in assay [16], in assay [17] and in assay [18] was “inactive” each time. In assay [15] (at 92.4 µM (top of the series)), the activity change, positive = activation is 5.57%.
Consider `CCCC(=O)OCCc1ccccc1`, for which the Potency in assay [1] was 79.6 µM (active); in assay [17], 43.6 µM (active); in [20], 49 µM (active). Further, the Potency result in assay [2], in [3], in [4], in [5], in assay [6] and in assay [9] was “inactive” throughout. Further, the Potency result in assay [10], in assay [11], in [12], in assay [19], in assay [16] and in assay [18] was “inactive” each time.
Consider `COc1cccc(OC)c1C(=O)O`, for which the Potency entry in [1], in [2], in assay [3], in assay [4], in [5] and in assay [6] was “inactive” throughout. In addition, the Potency entry in assay [9], in [10], in assay [11], in assay [12], in assay [13] and in assay [19] was “inactive” in each case. The Potency entry in assay [16], in assay [17] and in assay [18] was “inactive” each time.
As for `Cc1nc(-c2ccc(Cl)cc2)oc1COC(C)(C)C(=O)O`, the Potency result in [1], in assay [2], in [3], in assay [4], in assay [5] and in assay [6] was “inactive” throughout. Besides, the Potency result in assay [7], in assay [8], in assay [9], in assay [10], in assay [11] and in assay [12] was “inactive” throughout. The Potency result in assay [13], in [19], in [16], in assay [17], in [18] and in assay [20] was “inactive” throughout. Also, the activity change, positive = activation in [15] (at 42.5 µM (top of the series)) was 0.637%.
As for `Cc1ccc(C(=O)O)cc1`, the Potency entry in assay [1], in assay [2], in [3], in assay [4], in [5] and in [6] was “inactive” each time. Also, the Potency entry in [7], in [8], in assay [9], in [10], in assay [11] and in assay [12] was “inactive” in each case. Moreover, the Potency entry in assay [13], in [14], in [19], in assay [16], in assay [17] and in assay [18] was “inactive” throughout. In addition, the Potency result in [20] was “inactive”. Further, in assay [15] (at 92.4 µM (top of the series)), the activity change, positive = activation is -0.305%.
In the case of `Clc1ccnc(Cl)n1`, the Potency entry in assay [1], in assay [2], in assay [3], in assay [4], in [5] and in assay [6] was “inactive” throughout. In addition, the Potency entry in [8], in assay [11], in assay [14], in assay [19], in assay [16] and in [17] was “inactive” each time. Moreover, the Potency result in assay [18] and in assay [20] was “inactive” throughout. For the same molecule, the activity change, positive = activation in assay [15] (at 92.4 µM (top of the series)) was -1.53%.
As to `CC(C(=O)O)c1ccc2c(c1)[nH]c1ccc(Cl)cc12` (configuration not stated), in [1], the Potency was 34.7 µM (active). The Potency entry in assay [2], in assay [3], in assay [4], in assay [5], in assay [6] and in assay [9] was “inactive” each time. Moreover, the Potency entry in [10], in [11], in assay [13], in assay [19], in assay [16] and in [17] was “inactive” each time. Also, the Potency entry in [18] and in assay [20] was “inactive” throughout.
